Results reported in the supplement of paper PMC9897528.

test system: Scedosporium aurantiacum CBS 136046; test: growth inhibition relative to DMSO control (OD600); higher = more antifungal activity, active = 80 or more; extreme values may be limits of the assay; conditions: 5 µM; 72 h; 37 °C
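Note: conidia screened in RPMI 1640 medium under 5% CO2, growth read by spectrophotometer, medium with 0.5% DMSO serving as the untreated reference.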

Growth inhibition, inactive:
CC[C@@H](CO)NCCN[C@@H](CC)CO 11.4%
COCCn1cnc2c(O)nc(Nc3ccccc3)nc21 5.59%
COc1ccc(C[C@@H](C)[C@@H](C)Cc2ccc(OC)c(OC)c2)cc1OC 8.67%
COc1ccc(NC(=O)CC2Sc3ncnn3C2=O)cc1 (stereo not drawn) 0%
O=[N+]([O-])c1cn2c(n1)OC[C@@H](OCc1ccc(OC(F)(F)F)cc1)C2 11.2%
CCc1nc2ccc(Cl)cn2c1C(=O)NCc1ccc(N2CCC(c3ccc(OC(F)(F)F)cc3)CC2)cc1 21.8%
CCCCc1ccc(-c2nc(C)c(C(=O)OC)s2)cc1 12.4%
CCCCSc1nc(N)c2[nH]c(=O)c(=O)n(Cc3ccccc3)c2n1 6.53%
CCOc1ccc(C(=O)NCCc2ccccc2)cc1 33.4%
O=C(Nc1ccc(-c2ccccc2)cc1)C1=C(O)C(Cc2ccccc2)OC1=O (stereo not drawn) 45.3%
Fc1ccc2c(/C=C/c3nnn[nH]3)c[nH]c2c1 4.45%
Nc1nc2c(Cc3cccnc3)c[nH]c2c(=O)[nH]1 2.57%
O=C(c1ccc(F)cc1)N1CCN2C(=O)c3ccccc3C12c1ccccc1 (stereo not drawn) 12.5%
CCCCCCCCC(CP(=O)(O)C(C)N)C(=O)O (stereo not drawn) 6.14%
O=C(NN1C(=O)[C@@H]2[C@@H]3C=C[C@@H]([C@H]4C[C@@H]34)[C@@H]2C1=O)c1ccc(C(F)(F)F)cc1 6.47%
O=C1CCC(N2C(=O)c3ccccc3C2=O)C(=O)N1 (stereo not drawn) 22.9%
Oc1ccc2[nH]c(-c3ccccc3)nc2c1 26.7%
C=C[C@]1(C)C[C@@H](OC(=O)CS[C@@H]2C[C@H]3CC[C@@H](C2)N3C)[C@]2(C)[C@H](C)CC[C@]3(CCC(=O)[C@H]32)[C@@H](C)[C@@H]1O 35.7%
CN(C)CC(=O)Nc1ccc2[nH]c(=O)c3ccccc3c2c1 6.77%
O=C(c1cc(O)nc2ccccc12)N1CCN(c2ccccc2)CC1 5.66%
COc1ccc2nc(-c3ccccc3)cc(O)c2c1 17.5%
O=c1ccc2ncc(=O)n3c2n1CC3CN1CCC(NCc2cc3c(cn2)OCCC3)CC1 (stereo not drawn) 0%
O=S(=O)(NCB(O)O)c1cc2c(Cl)ccc(Cl)c2s1 5.78%
Cc1cccc(C)c1C(=O)Nc1nc(-c2ccccn2)cc2ccccc12 26.2%
CCCC1(C2CC2)c2cc(Cl)ccc2NC(=O)N1C (stereo not drawn) 18.8%
CC(C)(C)NC(=O)[C@@H]1C[C@@H]2CCCC[C@@H]2CN1C[C@@H](O)[C@H](Cc1ccccc1)NC(=O)[C@H](CC(N)=O)NC(=O)c1ccc2ccccc2n1 15%
c1ccc(Cn2c(-c3ccccn3)nc3ccccc32)cc1 14.3%
Cc1cc(Nc2ccc(F)cc2)nc(SCc2nc3ccccc3[nH]2)n1 0%
Clc1cccc(-c2nnc(-c3ccccc3)o2)c1 1.29%
COc1ccc(NC(=O)c2cc3ccccn3n2)cc1 36.8%
CC(C)c1cc2c(cc1S(=O)(=O)O)[C@@]1(C)CCC[C@@](C)(C(=O)O)[C@@H]1CC2 30%
CSc1ccc2c(c1)C(N1CCN(C)CC1)Cc1ccccc1S2 (stereo not drawn) 46.7%
Cc1ccn2c(C(=O)NCc3ccccc3)c(C)nc2c1 34%
CC(N)C12CC3CC(CC(C3)C1)C2 (stereo not drawn) 10.8%
CC(Cc1ccccc1)C(=O)Nc1ccc(Cl)cc1C(=O)O (stereo not drawn) 0%
COc1ccc(C2CNC(=O)C2)cc1OC1CCCC1 (stereo not drawn) 16.6%
CC1CCc2c(N3CCC(O)CC3)c(F)cc3c(=O)c(C(=O)O)cn1c23 (stereo not drawn) 16.2%
CCCCN1C[C@H](O)[C@@H](O)[C@H](O)[C@H]1CO 3.51%
